Activity calls are given as the source filed them. Rule for the calls: active = hit-call score of the fitted dose curve at least 0.9, where 1 is the maximum; inactive = score below 0.9.

The assay concerns SRY-box transcription factor 2 (SOX2) Protein Expression, SOX2 (gene 6657). The assay can be described thus: CCTE_Deisenroth_DEVTOX-GLR_Ecto_SOX2: CCTE's DevTox GLR-Ecto Assay Evaluation of SRY-box transcription factor 2 (SOX2) Protein Expression, Deisenroth Lab. The protocol: CCTE_Deisenroth_DEVTOX-GLR_Ecto assay is a cell-based, multiplex-readout assay that uses RUES2-GLR, a human pluripotent cell line, with measurements taken at 48 hours after chemical dosing in a 384-well microplateCCTE_Deisenroth_DEVTOX-GLR_Ecto_SOX2 is 1 of 4 assay components calculated from the CCTE_Deisenroth_DEVTOX-GLR_Ecto assay and it measures an the percentage of cells in an ectoderm state. Using a type of inducible fluorescent protein reporter, gain-of-signal activity can be used to understand changes in gene expression with fluorescent microscopy. The percentage of SOX2+ cells are determined by calculating the number of SOX2+ cells divided by the cell count. To generalize the intended target to other relatable targets, this assay component is annotated to the transcription factor intended target family, where the subfamily is SRY-related HMG-box.Data from the assay component CCTE_Deisenroth_DEVTOX-GLR_Ecto_SOX2 was analyzed as 1 assay endpoint. The endpoint is the percent change in SOX2+ cell population relative to the 0.2% DMSO control in the CCTE_Deisenroth_DEVTOX-GLR_Ecto assay. Furthermore, this assay endpoint can be referred to as a primary readout, because this assay has produced multiple assay endpoints where this one serves as a measure of ectoderm differentiation.
All assay protocols are aligned to the DevTox GLR-Endo assay workflow. Cells are seeded into 384-well microplates for 24 hours prior to initiating differentiation in defined media for a total duration of 48 hours. A total of two chemical exposures are administered in 24-hour intervals during the 48-hour differentiation period. At the assay termination point, cells are fixed and stained with a fluorescent dye demarcating the nucleus. High-content imaging is used to acquire brightfield and fluorescent channel images across 5 fields per well. Cell identification and mean biomarker fluorescence intensities are calculated with image analysis software to determine the total cell counts for viability assessment and the biomarker expression frequency for each lineage-dependent assay. A typical experimental design tests a 10-point concentration series (1 nM - 200 uM) for 28 compounds in single technical replicate. Assay plate controls include non-differentiated pluripotent cells (baseline control), lineage-specific differentiated cells (differentiation control), and DMSO solvent exposed differentiated cells (solvent control). Experiments typically comprise a minimum of four experimental replicates (n=4).
In the case of `CCN(CC)CCNC(=O)c1c(C)[nH]c(/C=C2\C(=O)Nc3ccc(F)cc32)c1C`, the molecule was called inactive.

Turning to `CC/C(=C(/CC)c1ccc(O)cc1)c1ccc(O)cc1`, the outcome was inactive.

Take `CCCC(CCC)C(=O)O`: the outcome was inactive.

With `Nc1cccc2c1C(=O)N(C1CCC(=O)NC1=O)C2=O` (stereo unspecified), the result was inactive.

As for `O=C1NC(=O)C(c2ccccc2)(c2ccccc2)N1`, the molecule was called inactive. Turning to `O=c1[nH]cc(F)c(=O)[nH]1`, the AC50 is 9.11 µM (active). As for `CC(=O)Nc1ccc(O)cc1`, the result was inactive.

For `O=C1NS(=O)(=O)c2ccccc21`, the call was inactive. On the same count and under the same terms, the entry for `CC1(C)S[C@@H]2[C@H](NC(=O)Cc3ccccc3)C(=O)N2[C@H]1C(=O)O` is “inactive”. Regarding `CC1=C(/C=C/C(C)=C/C=C/C(C)=C\C(=O)O)C(C)(C)CCC1`, the AC50 was 5.86 µM (active). With `CC(C)(c1ccc(O)cc1)c1ccc(O)cc1`, the result was inactive.

Take `O=C1CCC(N2C(=O)c3ccccc3C2=O)C(=O)N1` (stereo unspecified): the result was inactive. For `CS(=O)(=O)OCCCCOS(C)(=O)=O`, the AC50 is 21 µM (active).

Turning to `CN(Cc1cnc2nc(N)nc(N)c2n1)c1ccc(C(=O)N[C@@H](CCC(=O)O)C(=O)O)cc1`, the AC50 was 0.106 µM (active). Take `Nc1nc2ncc(CNc3ccc(C(=O)N[C@@H](CCC(=O)O)C(=O)O)cc3)nc2c(=O)[nH]1`: the molecule was called inactive. On to `CC1=C(/C=C/C(C)=C/C=C/C(C)=C/C(=O)O)C(C)(C)CCC1`, for which the AC50 was 0.471 µM (active).

In general, AC50 refers to the midpoint of the concentration-response curve, whichever way the signal moves.
